SMILES strings stand for the structures. In all, about 69,000 compounds went through this assay and about 8,600 (12%) showed an effect of 50% or more. Only a selection was taken, and strong results are over-represented in it overall.

This is an account of results in ChEMBL document CHEMBL4513216, “Probing the Open Global Health Chemical Diversity Library for Multistage-Active Starting Points for Next-Generation Antimalarials” (ACS Infect Dis, 2020).

This experiment concerns Plasmodium berghei. In words: Screen against P. berghei liver stage (PbLuc), transformed with Luciferase, at 10uM. The experiment is classed as functional, HepG2. The conditions noted are these: tested at 10 uM.
For the compound `CCOCC(=O)NCCCn1ccnc1-c1ccccc1`, the INHIBITION is reported as 16.5%.
In the case of `Cc1cc2ccccc2n1CC(=O)Nc1ccnn1CC1CCOC1` (stereo not drawn), the INHIBITION came out at 40.7%.
As for `Oc1ccc(-c2c(-c3ccccc3)ncn2C2CCNC2)cc1` (stereo not drawn), the INHIBITION is recorded as 54.5%.
Take `COc1cc(N2CC[C@@H]3[C@@H](CC2)OCCN3CC2CC2)ncn1`: the INHIBITION was determined as 81%.
In the case of `COc1ccnc(N2CCN(Cc3nc(-c4ccoc4)no3)CC2)c1`, the INHIBITION amounted to 9.52%.
Consider `Cc1ccc(CCCC(=O)N2CCCC(CS(N)(=O)=O)C2)s1` (stereo not drawn), for which the INHIBITION is on record as 9.79%.
For `Cn1cnc2c1CCN(CC(O)c1ccc3c(c1)OCCO3)C2` (stereo not drawn), the INHIBITION is recorded as 42.6%.
The same measure for `CC(C)NC(=O)[C@@]12CCO[C@@H]1CCN(Cc1ccc3c(c1)OCO3)C2`: 33.5%.
Take `Cc1cc(C)nc(C2CCN(C3CCOCC3)C2)n1` (stereo not drawn): the INHIBITION came to -10.4%.
The same measure for `CC(Oc1ccc2c(c1)OCO2)C(=O)N1CCC(N2CCOCC2)CC1` (stereo not drawn): 63%; for `CC(C)CC(C)NC1CCN(c2ccc(-c3cscn3)cc2)CC1` (stereo not drawn): 45.2%; for `CCc1sc(C(=O)N2CCC(Nc3ccc(C)nn3)CC2)cc1C`: 42%.
In the case of `Cc1cccc(CN2CCc3ncnc(N4CCOCC4)c3CC2)n1`, the INHIBITION is -9.86%.
For `Cc1nc(CN2CCCN(C(=O)c3ccccn3)CC2)oc1C`, the INHIBITION is given as 60.5%.
Take `Cc1ccc2c(n1)N(Cc1cccnc1)CCN(C(=O)C1CC1)C2`: the INHIBITION was determined as 31.1%.
Take `N#Cc1cccc(OCCN2CCCC2C(=O)N2CCSCC2)c1` (stereo not drawn): the INHIBITION is recorded as 55.3%.
For `Fc1ccc(Sc2ccccc2CNC2=NCCN2)cc1`, the INHIBITION is reported as 83.3%.
In the case of `CCO[C@@H]1CC[C@H]2[C@H]1OCCN2S(=O)(=O)C1CC1`, the INHIBITION worked out at 2.59%.
Regarding `CS(=O)(=O)c1cccc(C(=O)NCc2nc3cc(F)ccc3[nH]2)c1`, the INHIBITION is 64.5%.
Take `Cc1c(C)n(Cc2ccncc2)c2nc3c(c(N)c12)CCCCCC3`: the INHIBITION was 77.6%.
Regarding `CCS(=O)(=O)N(C)c1ccc(C(=O)N2CCCC(C)C2)cc1` (stereo not drawn), the INHIBITION worked out at 60.1%.
In the case of `Cc1cccc(C(=O)N2C[C@@H]3CCN(C(C)C)C[C@@H]3C2)c1` it was -38.1%.
Turning to `Cc1cc(C(=O)N2CCC(O)(Cn3ccc4ccncc43)CC2)on1`, the INHIBITION came to 12.8%.
Consider `Cc1ccsc1CNCc1c(C(C)C)nn(C)c1N1CCOCC1`, for which the INHIBITION was found to be 9.52%.
With `CO[C@@H]1CCN(Cc2cnn(C)c2)[C@@H]2CN(Cc3cccnc3)C[C@@H]21`, the INHIBITION is reported as 5.96%.
In the case of `CC1CCN(C(=O)[C@@H]2C[C@@H]3CCN(Cc4nccs4)C[C@H]3O2)CC1` it was 53.9%; in that of `O=C(NCc1cn2c(n1)SCC2)c1cn(CCN2CCCCC2)nn1`, 21%.
In the case of `Cc1cc(NC(=O)c2ccc(-n3ncc(C#N)c3N)cc2)n(C)n1` it was 11.2%.
On to `O=C(c1ccccn1)N1CC(S(=O)(=O)c2ccc(Cl)cc2)C1`, for which the INHIBITION was -54.7%.
As to `CC(=O)N1CCC(CCc2ccnc(NC(=O)c3ccccn3)c2)CC1`, the INHIBITION is recorded as 21.95%.
As to `Cc1noc(CCCc2nc(C3CCOC3)no2)n1` (stereo not drawn), the INHIBITION worked out at 5.87%.
With `c1cncc(CN2CCCn3nnc(COCC4CC4)c3C2)c1`, the INHIBITION is recorded as 64.7%.
Regarding `Cc1cc(-c2ccccc2C(=O)O)nc(C2CCCN2S(C)(=O)=O)n1` (stereo not drawn), the INHIBITION turned out to be 12.8%.
Take `c1nnc(Nc2cncc(C3CCCN3)n2)s1` (stereo not drawn): the INHIBITION was 13.285%.
On to `CCCNC(=O)Cn1cc(OC)c(=O)cc1CSc1nc(C)cc(C)n1`, for which the INHIBITION is -3.83%.
In the case of `CN(C)Cc1ccnc(C2CN(Cc3c(F)cccc3F)CCO2)n1` (stereo not drawn) it was 8.53%; in that of `Cc1nc(C)c(S(=O)(=O)NC(=O)c2cccs2)s1`, 22.8%.
Regarding `CC(C)Cc1noc(C2CCCCN2C(=O)CCc2cnn(C)c2)n1` (stereo not drawn), the INHIBITION amounted to 32.2%.
For the compound `Cc1nc(C)c(CN2CCOC(CNc3cccnn3)C2)s1` (stereo not drawn), the INHIBITION was determined as 41.5%.
As to `O=C(c1cccnc1)N1CCc2ncnc(N3CCOCC3)c2CC1`, the INHIBITION was 41.6%.
In the case of `CS(=O)(=O)N[C@H]1COC[C@@H]2CN(Cc3ccco3)C[C@@H]21` it was -19.1%; in that of `COCCO[C@H]1CCN(Cc2ccsc2)[C@H]1Cc1cccnc1`, -67.6%; in that of `Cc1cccc(C2(CNC(=O)CO)CCCC2)c1`, 21.5%.
For `CC(C)Cc1nc(OCC(=O)O)c(C#N)c2c1CCCC2`, the INHIBITION is on record as 43.4%.
As to `CNC(=O)CCc1cc(C)nc(C2CCN(CC(=O)N(C)C)CC2)c1`, the INHIBITION is on record as 23.3%.
In the case of `COc1cc(N2CC[C@@H]3O[C@H](C(=O)N(C)C)C[C@@H]32)ncn1` it was -20.1%; in that of `COCc1cncc2c1CCN(C(=O)c1ccc(C#N)cc1)C2`, 5.89%.
On to `COCC1CC2(CCN(Cc3ccoc3)CC2)CN1Cc1ccccn1` (stereo not drawn), for which the INHIBITION is on record as 48.4%.
In the case of `Cc1cc(-c2cnc(N3CCN(C)CC3)nc2-c2ccc(C)s2)on1` it was 69.4%; in that of `CCOCCCn1c(NC(=O)c2ccnc(C)n2)nc2ccccc21`, 25.4%; in that of `CC1=C(C#N)C(=O)NC(=O)/C1=C\c1c(C)[nH]n(-c2ccc(Cl)cc2)c1=O`, 11.5%.
As for `O=C(N1CCCO1)[C@@]12CCO[C@@H]1CCN(Cc1ccsc1)C2`, the INHIBITION is reported as 14.5%.
Consider `Cc1ccc(CN(CCCO)Cc2nc3ccccc3[nH]2)s1`, for which the INHIBITION is on record as 29.1%.
On to `CCOCC(O)CN1CCN(C(=O)c2ccsc2)CC1` (stereo not drawn), for which the INHIBITION stood at 43.4%.
On to `CCOc1ccc2nc(CN3CCC(CN)C3)ccc2c1` (stereo not drawn), for which the INHIBITION was found to be 57.5%.
In the case of `NC(=O)CCN(CC(=O)NCc1cccs1)c1ccc(F)cc1` it was 47.3%; in that of `CCn1c(C)nnc1CN(C)C1CCN(CCS(=O)(=O)CC)C1` (stereo not drawn), -49.5%; in that of `CC(C)CC(=O)N1CCN(C(=O)NC(C)C)CC2(CC(=O)N(C)C2)C1` (stereo not drawn), 34.4%.
The same measure for `Cc1ccc(C)c(CN2CCOC(c3noc(C)n3)C2)c1` (stereo not drawn): 8.53%.
In the case of `CC(=O)N1CC(C(=O)Nc2cccc(OC(F)F)c2)C1` it was 26%.
As for `CC1c2ncc(COCc3ccccn3)n2CCN1C1CCCC1` (stereo not drawn), the INHIBITION is on record as 37.8%.
Take `CCn1cc(NS(=O)(=O)c2ccc(Br)s2)c(C(=O)NCC(C)C)n1`: the INHIBITION was -0.217%.
On to `Cc1cccc(CN2CCC3(CC2)NC(=O)CC3c2ccccc2)n1` (stereo not drawn), for which the INHIBITION is recorded as 37.1%.
With `COc1ccc(OCc2cc(C(=O)N3CCN[C@H](C)C3)n[nH]2)c(Cl)c1`, the INHIBITION stood at 65.1%.
With `CC1CCN(S(=O)(=O)c2ccc(C(=O)N3CCSCC3)cc2)CC1`, the INHIBITION is -2.39%.
On to `CS(=O)(=O)N1CCN(c2ccnc(N3CCCC3)n2)CC1`, for which the INHIBITION is listed as 50.8%.
In the case of `Cc1ccc(NC2CCN(C(=O)CCNc3ncccn3)CC2)nn1`, the INHIBITION is on record as -24.2%.
With `CN1CCC(CN(C)S(=O)(=O)CC2CCCCC2)CC1`, the INHIBITION is 72.3%.
The same measure for `CCNc1cc2c(nn1)CCN(C(=O)c1cc3ccccc3o1)C2`: 17.4%; for `CNc1cc(-c2cccc(CN)c2)c2cc[nH]c2n1`: 5.91%.
With `Fc1cccnc1Oc1cc(F)c(CN2CCCC2)c(Cl)c1`, the INHIBITION worked out at 60.9%.
In the case of `COc1ccccc1OCCNC(=O)CN1CCN(C)CC1C` (stereo not drawn) it was 16.657%; in that of `c1cnc(N2C[C@H]3CC[C@@H](C2)N(Cc2ccsc2)C3)nc1`, 15.7%.
Take `CN(C)c1ccc(C(=O)NCC2(O)CCOCC2)cc1`: the INHIBITION turned out to be -3.95%.
The same measure for `CCn1nc(C)c2c1cnn2CCNS(=O)(=O)c1cccs1`: 60.7%; for `CCc1nc(CN(C)CC(N)=O)cs1`: 31.8%; for `CCC[C@H]1CN(C(=O)Cn2ccccc2=O)C[C@@H]1NS(C)(=O)=O`: 20.6%.
As to `CN1CCC(c2cncc(C(=O)NCc3ccc(F)cc3)n2)CC1`, the INHIBITION is recorded as -3.02%.
In the case of `COc1ccc(-c2nc(C#N)c(N(C)C)o2)cc1OC` it was -34.9%.
In the case of `c1ccc(OCCNC2CCN(c3ncccn3)CC2)cc1` it was -32.6%.
`Cc1nnc(CN(C)C2CCN(CCc3cccs3)C2)n1C` (stereo not drawn): the INHIBITION is recorded as 21.8%.
For `O=C([C@H]1CCCO1)N1CCC2(CC1)CNCc1ccccc12`, the INHIBITION was determined as 17.2%.
With `COc1cccc(CC(=O)N2CCc3ncnc(NCCO)c3CC2)c1`, the INHIBITION was determined as 64%.
Consider `O=C([C@H]1C[C@@H]2CCN(c3cccc(F)c3)C[C@H]2O1)N1CCCCO1`, for which the INHIBITION is recorded as 23.3%.
Regarding `CC(O)CN1CCN(Cc2coc(-c3ccccc3)n2)CC1` (stereo not drawn), the INHIBITION was 1.45%.
As to `CN(CC(=O)N(C)C1CC1)C1CCN(c2ccc(Cl)cc2)CC1`, the INHIBITION came out at 29%.
On to `CCC1CCN(CCn2cnc3c(C)csc3c2=O)CC1`, for which the INHIBITION is -7.25%.
Turning to `CC(=O)N1CCC2(C1)c1ccccc1S(=O)(=O)N2C` (stereo not drawn), the INHIBITION amounted to 50.4%.
Take `Cc1cnn(CCNCc2cc(C#N)ccc2F)c1`: the INHIBITION is reported as 34.15%.
As for `COC(=O)NCC(=O)N1CCCn2nc(CN3CC[C@H](F)C3)cc2C1`, the INHIBITION turned out to be 59.1%.
On to `Fc1cccc2ncnc(NCC3(N4CCOCC4)CCSC3)c12` (stereo not drawn), for which the INHIBITION turned out to be 91.1%.
On to `CC(C)n1nc2c(cc1=O)CN(CC(=O)N(C)c1nccs1)CC2`, for which the INHIBITION was 17.1%.
Take `COCc1ncc(CN2CCC(Oc3ccccc3OC)CC2)cn1`: the INHIBITION turned out to be -20.6%.
As for `CN1CCN(C2CCN(Cc3noc(C(C)(C)C)n3)CC2)C1=O`, the INHIBITION worked out at -21.5%.
Consider `O=C(C[S+]([O-])Cc1cccc(Cl)c1)NC1CCCC1` (stereo not drawn), for which the INHIBITION is recorded as 15.2%.
`CN(Cc1cccnc1)C[C@H]1OC[C@@H]2CCN(c3ncccn3)C[C@@H]21`: the INHIBITION is given as 14%.
For `Cc1cncc(C2CCN(C(=O)CCc3ccnn3C)CC2)n1`, the INHIBITION is listed as 6.32%.
As for `CN(C)c1ncc(-c2cc(C(=O)NCCO)n(CC3CC3)c2)cn1`, the INHIBITION is 26.3%.
Turning to `O=C(c1ccc(F)cc1)N1C[C@@H]2OCCN(c3ncccn3)[C@@H]2C1`, the INHIBITION stood at 10%.
In the case of `O=S(=O)(NC1CCC12CCN(CC1CC1)CC2)c1ccccc1` (stereo not drawn), the INHIBITION amounted to 26%.
For `CSC1(CNC(=O)N(C)Cc2ccc(Cl)s2)CCOCC1`, the INHIBITION is listed as 19.1%.
Regarding `Cn1cccc1C(=O)N1CCc2ncnc(N3CCCC3)c2CC1`, the INHIBITION turned out to be 48.9%.
With `CC(CO)CN(Cc1ccccc1)Cc1c[nH]cn1` (stereo not drawn), the INHIBITION is recorded as 9.55%.
On to `COCC1CC2(CCN(C(=O)c3cc(C)oc3C)CC2)CN1C(C)C` (stereo not drawn), for which the INHIBITION is 6.8%.
With `CCO[C@@H]1CCN(C(=O)c2ccc[nH]2)[C@@H]1Cc1cccnc1`, the INHIBITION is recorded as 36.9%.
Consider `Cc1ccnc(C2CCN(S(=O)(=O)c3cn(C)cn3)CC2)n1`, for which the INHIBITION is given as -10.5%.
With `Cc1cc(C)c2nc(C)c(C(=O)N3CCC(CCN(C)C)CC3)cc2c1`, the INHIBITION turned out to be 36.8%.
The same measure for `Cc1nc(CN(CCS(C)(=O)=O)C(C)C)no1`: 49.3%.
